Myeloid diff 2: promotes myeloid progenitor differentiation; ER-HoxA9 myeloid progenitors, lysozyme-GFP differentiation, flow cytometry; hit rate 1% among 360,000; calls only at 10 µM; AID 624256;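 active means normalized GFP-positive differentiation at or above the plate's own cutoff, the solvent-only control mean plus 3 SD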;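 further: cells exposed to compound for four days before flow analysis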
CIT2-GFP yeast: modulators of TOR pathway CIT2-GFP in S. cerevisiae | S. cerevisiae CIT2-GFP strain, flow cytometry, 3 h; 100 means same as DMSO wells | GFP response vs DMSO, % at 10 µM | hit rate 0.065% among 320,000 | AID 2029;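 active means GFP response relative to DMSO above a set limit, near the screen mean plus 3 SD, cut at about 150% in these data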;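 further: ratio of well median GFP fluorescence to mean of DMSO wells on the plate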
RPL19A-GFP yeast: yeast TOR pathway RPL19A-GFP modulation | S. cerevisiae RPL19A-GFP strain, flow cytometry, 3 h; hits give low values | percent response vs DMSO, % at 10 µM | hit rate 0.3% among 330,000 | AID 2025;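 active means percent response vs DMSO below 50%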;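 further: median channel GFP fluorescence of the barcoded RPL19A-GFP strain; ratio of sample median GFP to plate DMSO average so 100% = DMSO; lower means less RPL19A-GFP as with rapamycin TOR inhibition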
AGP1-GFP MLPCN: modulators of TOR pathway AGP1-GFP in S. cerevisiae; S. cerevisiae AGP1-GFP multiplex flow cytometry, 3 h; GFP as percent of DMSO wells; GFP response vs DMSO, % at 10 µM; hit rate 0.02% among 320,000;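 active means GFP response relative to DMSO above a set limit, near screen average plus 3 SD, cut at about 150% in these data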;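 further: median GFP channel fluorescence of the gated AGP1 strain per well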
MEP2 TOR yeast: alters MEP2-GFP fluorescence in TOR pathway yeast screen. S. cerevisiae MEP2-GFP strain, flow cytometry GFP, 3 h; 100% = DMSO control level. AID 2016. GFP response vs DMSO, % at 10 µM. hit rate 0.51% among 330,000;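 active means GFP response versus DMSO above a set limit, roughly screen mean plus 3 SD, cut at about 180% in these data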;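 further: median GFP fluorescence of the barcode-gated MEP2-GFP cells per well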
LAP4-GFP MLPCN: yeast TOR pathway LAP4-GFP modulation | S. cerevisiae LAP4-GFP multiplex, flow cytometry GFP, 3 h; median GFP as percent of DMSO wells | AID 2023 | hit rate 0.34% among 320,000 | GFP response vs DMSO, % at 10 µM;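 active means GFP response vs DMSO above a set limit, about the screen mean plus 3 SD, cut at about 150% in these data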
LAP4-GFP pick2: second confirmation of modulators of TOR reporter LAP4-GFP in yeast | AID 2621 | S. cerevisiae LAP4-GFP strain, flow cytometry GFP, 3 h | hit rate 20% among 590 | shares compounds with LAP4-GFP MLPCN | GFP response vs DMSO, % at 10 µM;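 active means GFP signal as percent of the solvent control above about 150%, meaning raised reporter expression, limit read from the data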;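 further: ratio of well median GFP fluorescence to plate DMSO mean so 100% = DMSO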
MEP2-GFP pick2: yeast MEP2-GFP modulation, second cherry pick; S. cerevisiae MEP2-GFP strain, flow cytometry GFP, 3 h; hit rate 10% among 590; shares compounds with LAP4-GFP MLPCN; GFP response vs DMSO, % at 10 µM; AID 2622;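 active means GFP signal above 150% of the solvent control wells, that is a rise of more than half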;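 further: median channel GFP fluorescence of all gated yeast cells per well; ratio of median GFP to plate DMSO average so 100% = DMSO level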
RPL19A-GFP pick2: second confirmation of modulators of TOR reporter RPL19A-GFP in yeast; AID 2623; GFP response vs DMSO, % at 10 µM; S. cerevisiae RPL19A-GFP strain, flow cytometry GFP, 3 h; hits give low values; 100% means same as DMSO wells; shares compounds with LAP4-GFP MLPCN; hit rate 3% among 590;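 active means under 65% GFP response relative to DMSO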;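 further: median GFP channel fluorescence per well over the all cells gate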
CIT2 GFP CP2: reconfirmed modulator of CIT2-GFP TOR reporter in yeast | GFP response vs DMSO, % at 10 µM | AID 2624 | shares compounds with LAP4-GFP MLPCN | S. cerevisiae CIT2-GFP strain, flow cytometry GFP, 3 h; DMSO control wells read 100% | hit rate 8% among 590;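 active means GFP response vs DMSO above about 150%, limit read from the data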;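 further: median green fluorescence per well over all gated yeast cells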
AGP1-GFP pick2: second confirmation of modulators of TOR reporter AGP1-GFP in yeast; shares compounds with LAP4-GFP MLPCN; S. cerevisiae AGP1-GFP strain, flow cytometry GFP, 3 h; percent response vs DMSO, % at 10 µM; 590 tested, under 10 active; AID 2643;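 active means over 150 percent of DMSO response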;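 further: median GFP channel fluorescence over all cells without mother daughter split; sample median GFP divided by mean DMSO control so 100% equals DMSO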
s288c autofluor: yeast s288c autofluorescence artifact, counter-screen; 610 tested, under 10 active; fluorescence change (kMESF span) at 33 µM; AID 2757; shares compounds with LAP4-GFP MLPCN; S. cerevisiae s288c, 520 nm autofluorescence, flow cytometry, 3 h; hits give high values; zero means same as solvent-only cells;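 active means fluorescence span over the dose series, or activity score, above about 33, limit read from the data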
Myeloid diff CP1: promotes myeloid progenitor differentiation. calls only. shares compounds with Myeloid diff 2. hit rate 2% among 2,300. AID 651706. ER-HoxA9 myeloid progenitors, GFP/Mac1 double-positive flow;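 active means share of green or green-and-red cells above 9 and 9% in run 1 or 4 and 3% in run 2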
GFP autofluor: counter-screen for myeloid differentiation promoters: compound fluorescence | shares compounds with Myeloid diff 2 | ER-HoxA9 myeloid progenitors, no estrogen, GFP autofluorescence flow cytometry; vehicle wells 0%, positive control 100% | fluorescence response, % (concentration not given with the values) | hit rate 7.4% among 2,300 | AID 651707;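 active means over 5% cells positive for green fluorescent reporter, or over 2% positive for both it and APC stain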;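 further: range taken on the double positive population between DMSO and positive control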
* marks the source's active call; other numbers are inactive results; i = inactive; ? = inconclusive; · = not tested or not shown; + = active, no number. Only some compounds are listed: those with a hit (about 1.8% of all), similar ones and a draw of the others.

SMILES | Myeloid diff 2 | CIT2-GFP yeast | RPL19A-GFP yeast | AGP1-GFP MLPCN | MEP2 TOR yeast | LAP4-GFP MLPCN | Myeloid diff CP1 | GFP autofluor | others
O=c1c2cc(Cl)ccc2nc(-c2ccccc2Cl)n1O | i | 75.2 | 59.9 | 75.8 | 94.9 | 113.0 | · | · | LAP4-GFP pick2=105.2;MEP2-GFP pick2=97.8;RPL19A-GFP pick2=100.4;CIT2 GFP CP2=87.6;AGP1-GFP pick2=104.4
CN1CCN(Cc2nc(Cc3ccccc3)no2)CC1c1ccccc1 (stereo unspecified) | i | 96.1 | 102.7 | 107.0 | 102.3 | 101.8 | i | 0.0
O=C(c1ccco1)N1CCN(c2ncnc3scc(-c4ccccc4)c23)CC1 | i | 87.1 | 95.5 | 94.7 | 100.2 | 99.5 | · | ·
O=C(CN1CCc2ccccc21)NN1CC(=O)N(c2ccccc2)CC1=O | i | 109.3 | 105.3 | 113.0 | 99.9 | 120.5 | · | ·
CC(=O)c1cc2c(cc1NC(=O)CN1CCOCC1)OCO2 | + | 96.7 | 95.0 | 100.3 | 100.5 | 99.2 | i | 0.0
O=C1CSC(c2cn(-c3ccccc3)nc2-c2cc3ccccc3oc2=O)N1Cc1ccccc1 (stereo unspecified) | i | 93.5 | 90.5 | 90.2 | 94.3 | 91.8 | · | ·
COc1ccc2ncc(S(=O)(=O)c3ccccc3)c(N3CCN(c4ccccc4)CC3)c2c1 | i | 94.1 | 105.9 | 95.5 | 100.3 | 94.2 | · | ·
Cc1cccc(N2C(=O)C(Cl)=C(Nc3c(C)n(C)n(-c4ccccc4)c3=O)C2=O)c1C | i | 98.9 | 103.4 | 101.0 | 109.1 | 109.2 | · | · | s288c autofluor=0.2
CCN1CCN(CC(=O)Nc2cc(S(=O)(=O)N(CC)c3ccccc3)ccc2Cl)CC1 | i | 105.1 | 99.5 | 105.1 | 118.1 | 101.9 | · | ·
COC(=O)/C=c1\[nH]c2nnc(C)n2c1=O | i | 99.3 | 105.0 | 116.0 | 105.2 | 115.7 | · | ·
CC(Oc1cccc(Cl)c1)C(=O)Nc1nc(-c2ccccn2)cs1 (stereo unspecified) | + | 92.0 | 91.0 | 111.2 | 105.3 | 171.0* | i | 4.5 | s288c autofluor=0.71
CCN(CC)C(=O)C1=C(C)N(CCCN2CCCC2=O)C(=O)C(CC(=O)NCc2ccco2)C1 (stereo unspecified) | i | · | · | · | · | · | i | 0.3
Nc1nc(CN2CCN(Cc3ccccc3)CC2)nc(Nc2ccc3c(c2)OCCO3)n1 | i | 103.4 | 100.2 | 103.1 | 100.5 | 110.5 | · | ·
CC1CC(C)CN(C(=O)COC(=O)c2ccc(S(=O)(=O)N(C)c3ccccc3)cc2)C1 (stereo unspecified) | i | 88.5 | 94.7 | 85.0 | 86.9 | 89.9 | i | 0.5
COc1ccc(NC(=O)N2CCCC2C(=O)NCC2CCCCC2)cc1 (stereo unspecified) | i | 107.4 | 101.0 | 92.8 | 100.7 | 85.5 | · | ·
C(=N\n1cnnc1)/c1ccccc1OCCOc1ccccc1 | i | 104.8 | 100.0 | 97.3 | 98.3 | 107.9 | · | ·
CC(=O)c1c(C)[nH]c(-c2ccccc2)nc1=S | i | 91.7 | 97.8 | 103.2 | 99.7 | 105.8 | i | 1.0
COc1ccc(S(=O)(=O)N[C@@H](Cc2ccc(Cl)cc2)C(=O)N2CC[C@@]3(O)CCCC[C@H]3C2)cc1 | i | 104.0 | 97.8 | 100.4 | 103.1 | 94.8 | i | 0.5
COc1ccc(C(=O)C(C)[n+]2ccc(C)c3ccccc32)cc1[N+](=O)[O-] (stereo unspecified) | + | 105.4 | 103.6 | 103.0 | 108.0 | 95.7 | i | 0.4
COc1ccc(NC(=O)C[C@H]2C(=O)N(c3ccc(Br)cc3)C[C@@H]2CSC)cc1 | i | · | · | · | · | · | i | 1.1
COC(=O)c1nnn(-c2nonc2N)c1CSc1nnc(C)s1 | i | 101.2 | 94.5 | 91.3 | 110.6 | 101.4 | · | ·
COc1ccc(NC(=O)Nn2cnnc2)cc1OC | i | 104.3 | 100.6 | 96.3 | 109.4 | 97.9 | · | ·
Cc1ccc(C2(C)NC(=O)N(CC(=O)Nc3cc(S(=O)(=O)N4CCCCC4)ccc3OC(C)C)C2=O)cc1 (stereo unspecified) | + | 92.4 | 95.9 | 103.8 | 99.9 | 103.2 | i | 0.3
C=CCn1c(N)cc(=O)nc1SCC(=O)NC(C)c1ccccc1 (stereo unspecified) | i | 94.8 | 93.3 | 95.8 | 98.0 | 97.1 | i | 0.3
O=C(/C=C/c1ccc(Cl)cc1)NC(=S)Nc1ccc(NC(=O)c2ccco2)cc1 | ? | 100.4 | 91.8 | 93.2 | 94.9 | 98.4 | · | ·
SMILES | Myeloid diff 2 | CIT2-GFP yeast | RPL19A-GFP yeast | AGP1-GFP MLPCN | MEP2 TOR yeast | LAP4-GFP MLPCN | Myeloid diff CP1 | GFP autofluor | others
Cc1[nH]c2ccccc2c1C(=O)COC(=O)c1ccc([N+](=O)[O-])s1 | i | 94.8 | 62.4 | 19.2 | 123.6 | 68.6 | i | 1.1 | LAP4-GFP pick2=138.3;MEP2-GFP pick2=179.9*;RPL19A-GFP pick2=77.3;CIT2 GFP CP2=143.2;AGP1-GFP pick2=69.7;s288c autofluor=6.78
Cc1cc(C)n(C(=O)CNC(=O)c2ccc(C(C)(C)C)cc2)n1 | i | 93.3 | 99.0 | 99.7 | 98.2 | 102.4 | · | ·
Cc1ccc2c(nc3s/c(=C\c4ccc(-c5ccccc5C(=O)O)o4)c(=O)n32)c1C | i | 143.7 | 114.2 | 98.5 | 184.3* | 126.4 | i | 12.7* | s288c autofluor=9.08
COc1cc(S(=O)(=O)NCC2CCCO2)ccc1Br (stereo unspecified) | i | · | 114.1 | 104.9 | 105.4 | 99.1 | i | 0.3
O=c1cc(C(F)(F)F)[nH]c2ccc(OC(F)(F)F)cc12 | i | 92.0 | 64.8 | 77.3 | 164.2 | 96.5 | · | · | LAP4-GFP pick2=97.1;MEP2-GFP pick2=103.2;RPL19A-GFP pick2=103.0;CIT2 GFP CP2=104.0;AGP1-GFP pick2=102.3
COc1ccc2nccc(/C=C/c3ccnc4ccc(OC)cc34)c2c1 | i | 68.3 | 62.0 | 65.3 | 90.8 | 137.2 | · | · | LAP4-GFP pick2=110.6;MEP2-GFP pick2=111.5;RPL19A-GFP pick2=93.5;CIT2 GFP CP2=92.7;AGP1-GFP pick2=92.5
COc1ccccc1NS(=O)(=O)c1ccccc1C#N | i | 96.5 | 95.6 | 95.7 | 98.7 | 95.0 | i | 0.0

Bioassay records: PubChem, NMMLSC
